We go through 25 molecules from PubChem BioAssay AID493027 (The Scripps Research Institute Molecular Screening Center, 2011).

Values joined by “and” are separate entries in the source; they are usually repeats but may differ in a detail not shown here. Equal entries are not always repeated. In all, about 2,000 compounds went through this assay and about 45 (2%) were called active.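 How the source made its calls: active means inhibition above the screen-wide mean inhibition plus 3 SD (cut at about 44% in these data); inactive means the rest.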 The full list was thinned out, with actives kept by preference.

Chain of Perilipin-1 (Homo sapiens) + 1-acylglycerol-3-phosphate O-acyltransferase ABHD5 (Homo sapiens) (O60240 whole entry, looked up): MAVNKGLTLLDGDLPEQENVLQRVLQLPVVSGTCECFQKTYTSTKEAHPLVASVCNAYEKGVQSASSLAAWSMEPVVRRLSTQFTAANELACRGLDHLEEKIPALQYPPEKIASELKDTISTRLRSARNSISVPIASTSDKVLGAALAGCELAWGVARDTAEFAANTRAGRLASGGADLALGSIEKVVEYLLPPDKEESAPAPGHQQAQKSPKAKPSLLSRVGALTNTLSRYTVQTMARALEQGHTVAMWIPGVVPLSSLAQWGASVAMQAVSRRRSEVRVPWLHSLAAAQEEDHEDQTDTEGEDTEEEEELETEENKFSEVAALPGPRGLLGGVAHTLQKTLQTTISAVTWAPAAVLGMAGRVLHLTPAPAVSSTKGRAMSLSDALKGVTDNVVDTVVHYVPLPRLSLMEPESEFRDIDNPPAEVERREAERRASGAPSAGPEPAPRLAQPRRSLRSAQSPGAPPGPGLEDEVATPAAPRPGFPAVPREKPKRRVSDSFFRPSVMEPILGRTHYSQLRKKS
Chain of Perilipin-1 (Homo sapiens) + 1-acylglycerol-3-phosphate O-acyltransferase ABHD5 (Homo sapiens) (Q8WTS1 whole entry, looked up): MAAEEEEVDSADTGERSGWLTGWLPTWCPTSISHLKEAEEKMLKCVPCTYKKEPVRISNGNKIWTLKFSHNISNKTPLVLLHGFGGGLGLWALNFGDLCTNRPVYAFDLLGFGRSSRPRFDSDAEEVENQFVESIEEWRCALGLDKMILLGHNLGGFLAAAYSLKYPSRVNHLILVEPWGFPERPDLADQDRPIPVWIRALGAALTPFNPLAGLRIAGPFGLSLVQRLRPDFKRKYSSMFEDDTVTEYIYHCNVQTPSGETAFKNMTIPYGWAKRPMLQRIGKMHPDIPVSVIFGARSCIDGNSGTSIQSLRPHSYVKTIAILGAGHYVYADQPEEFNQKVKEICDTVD

This assay addresses Perilipin-1 (Homo sapiens) + 1-acylglycerol-3-phosphate O-acyltransferase ABHD5 (Homo sapiens) (UniProt O60240+Q8WTS1). Nature of the assay: ABHD5-PLIN1 interaction inhibitors, pilot screen, cell lysate, split luciferase complementation, luminescence, NIH validation set (AID 493027).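 Further: 0% = DMSO wells with the 100% control not disclosed.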 The following applies: split G. princeps luciferase complementation, 4 h, at 7.9 µM, stronger effect = higher value.
By inhibition is commonly meant the change of the read-out against control, counted positive when it falls. With `COc1cc(/C=C2\C(=O)NC(=O)N(c3ccccc3)C2=O)c([N+](=O)[O-])cc1OC`, the inhibition was 58.1% (active).
The same measure for `O=c1c2ccccc2nc(/C=C/c2ccc3c(c2)OCO3)n1-c1ccccc1`: 1.81% (inactive); for `Cc1nc2ccccc2c(=O)n1-c1ccc(C(=O)O)cc1`: 5.87% (inactive).
To `Clc1ccc(C2NCCc3[nH]cnc32)cc1` (stereo not given) belongs 1.77% (inactive); to `Cc1c2ccncc2c(C)c2c1[nH]c1ccccc12`, -2.7% (inactive).
The same measure for `NNC(=O)c1ccc(Cl)cc1`: 1.77% (inactive); for `CC12CN3CC(C)(CN(C1)C3c1cccs1)C2=O` (stereo not given): -10.9% (inactive); for `CCn1c(O)c(C(=O)CC2NCCc3ccccc32)c(=O)n(CC)c1=S` (stereo not given): -1.08% (inactive).
In the case of `COP(=S)(OC)SCN1C(=O)c2ccccc2C1=O`, the inhibition is 83.3% (active).
Take `CC[C@@H]1C(=O)OC[C@@H]1Cc1cncn1C`: the inhibition is -9.03% (inactive) and -8.34% (inactive).
In the case of `CC(C)NC(C)C(=O)c1ccc2ccccc2c1` (stereo not given), the inhibition is -0.73% (inactive).
For `C#CCN(C)C(C)Cc1ccccc1` (stereo not given), the inhibition is -10.3% (inactive).
Take `Cc1cc2c(C(C)C)c(O)c(O)c(C=O)c2c(O)c1-c1c(C)cc2c(C(C)C)c(O)c(O)c(C=O)c2c1O`: the inhibition is 50.9% (active).
The same measure for `[N-]=[N+]=CC(=O)OC[C@H](N)C(=O)O`: 0.75% (inactive); for `O=c1c2ccccc2[se]n1-c1ccccc1`: 90.3% (active); for `O=C1C(=O)c2ccccc2-c2ccccc21`: 29.2% (inactive).
In the case of `CCOC(=O)c1cncn1C(C)c1ccccc1` (stereo not given), the inhibition was 1.91% (inactive).
Consider `O=C1C=Cc2ccccc2C1=O`, for which the inhibition is 25.2% (inactive).
Regarding `C[N+]1(C)[C@@H]2CC(OC(=O)[C@H](CO)c3ccccc3)C[C@H]1[C@@H]1O[C@@H]12` (stereo not given in full), the inhibition was -5.12% (inactive) and 3.91% (inactive).
To `Cc1ccc(/C=C2/C(=O)NC(=O)N(C)C2=O)cc1` belongs -3.1% (inactive); to `O=C1CCCC2=C1C(c1cccnc1)Nc1ccccc1N2` (stereo not given), -3.96% (inactive); to `CCOc1ccc(N2C(=O)NC(=O)/C(=C\c3cc(OC)c(OC)cc3[N+](=O)[O-])C2=O)cc1`, 63.9% (active).
Turning to `CC(C)C[C@H]1C(=O)N2CCCC2[C@]2(O)O[C@](NC(=O)[C@@H]3C=C4c5cccc6[nH]cc(c56)CC4N(C)C3)(C(C)C)C(=O)N12` (stereo not given in full), the inhibition was 22.5% (inactive).
The same measure for `Cc1ccc(-n2c(C)cc(/C=C3/C(=O)NC(=O)N(C)C3=O)c2C)cc1`: 38.2% (inactive); for `O=c1[nH]c(=S)n(-c2ccccc2)c(O)c1/C=N/N1CCCCC1c1cccnc1` (stereo not given): -7.25% (inactive).
